Data on 6 molecules can be found in PubChem BioAssay.

Assay [1] can be described thus: reduced mouse 2C T cell binding to pMHC/ICAM-1 vesicles – MLPCN validation set, flow cytometry, LFA-1/ICAM-1 modulator project, pilot screen (AID 2523;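 active = response below a set limit, under 55% cells CD8-positive and vesicle-bound, and CD8 cells' 90th-percentile brightness under 279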;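 as to vesicle binding response: mean PE anti-B7-1 fluorescence of CD8+ cells relative to row control; 100% = QL9-loaded vesicles with DMSO vehicle in the same plate row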). As to conditions: 2C mouse CD8+ T cells, at 7 µM, stronger effect = lower value; double positive events: measured here: CD8+/vesicle+ event percentage. In general terms: Flow cytometry measures light scatter and fluorescence of single cells or particles in a stream.

For assay [2], the target named is Integrin beta-1 (Homo sapiens) + Integrin alpha-4 (Homo sapiens) (UniProt P13612+P05556). Put plainly: alpha4beta1 integrin LIBS antibody binding reduction – U937 cells, HUTS-21 mAb, flow cytometry, validation set, VLA-4 allosteric modulator project, pilot screen (AID 2674;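 active = inhibition above 50%, about 3 SD of the validation set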;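 also: antibody binding induced by the VLA-4 ligand LDV present at three times its Kd; 0% = LDV ligand with antibody and no compound and 100% = antibody without LDV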). As to conditions: HUTS-21 LIBS mAb binding, at 6.7 µM, stronger effect = higher value, binding induced by LDV ligand.
Sequence of Integrin beta-1 (Homo sapiens) + Integrin alpha-4 (Homo sapiens) (P05556 whole entry, looked up): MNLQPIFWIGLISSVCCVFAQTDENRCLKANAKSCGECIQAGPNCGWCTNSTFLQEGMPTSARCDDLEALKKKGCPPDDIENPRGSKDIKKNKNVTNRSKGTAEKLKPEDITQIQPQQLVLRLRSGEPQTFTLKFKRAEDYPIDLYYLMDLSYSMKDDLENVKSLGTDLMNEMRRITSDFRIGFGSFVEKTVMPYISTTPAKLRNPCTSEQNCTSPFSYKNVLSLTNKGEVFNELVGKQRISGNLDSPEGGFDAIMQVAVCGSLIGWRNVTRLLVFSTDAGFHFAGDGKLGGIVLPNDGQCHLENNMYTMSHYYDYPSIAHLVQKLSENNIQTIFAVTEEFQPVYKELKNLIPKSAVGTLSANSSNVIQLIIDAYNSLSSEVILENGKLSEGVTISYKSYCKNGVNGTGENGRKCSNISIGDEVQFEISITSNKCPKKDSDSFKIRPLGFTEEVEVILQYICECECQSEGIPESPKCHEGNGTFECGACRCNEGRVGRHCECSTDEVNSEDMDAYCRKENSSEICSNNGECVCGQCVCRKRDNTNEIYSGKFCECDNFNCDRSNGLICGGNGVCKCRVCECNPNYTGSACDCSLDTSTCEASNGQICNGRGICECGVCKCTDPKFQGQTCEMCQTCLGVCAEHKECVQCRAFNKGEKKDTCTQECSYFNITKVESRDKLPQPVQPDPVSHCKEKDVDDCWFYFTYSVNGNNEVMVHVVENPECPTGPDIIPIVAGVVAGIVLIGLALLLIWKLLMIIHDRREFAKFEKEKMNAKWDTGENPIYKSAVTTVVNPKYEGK
Sequence of Integrin beta-1 (Homo sapiens) + Integrin alpha-4 (Homo sapiens) (P13612 whole entry, looked up): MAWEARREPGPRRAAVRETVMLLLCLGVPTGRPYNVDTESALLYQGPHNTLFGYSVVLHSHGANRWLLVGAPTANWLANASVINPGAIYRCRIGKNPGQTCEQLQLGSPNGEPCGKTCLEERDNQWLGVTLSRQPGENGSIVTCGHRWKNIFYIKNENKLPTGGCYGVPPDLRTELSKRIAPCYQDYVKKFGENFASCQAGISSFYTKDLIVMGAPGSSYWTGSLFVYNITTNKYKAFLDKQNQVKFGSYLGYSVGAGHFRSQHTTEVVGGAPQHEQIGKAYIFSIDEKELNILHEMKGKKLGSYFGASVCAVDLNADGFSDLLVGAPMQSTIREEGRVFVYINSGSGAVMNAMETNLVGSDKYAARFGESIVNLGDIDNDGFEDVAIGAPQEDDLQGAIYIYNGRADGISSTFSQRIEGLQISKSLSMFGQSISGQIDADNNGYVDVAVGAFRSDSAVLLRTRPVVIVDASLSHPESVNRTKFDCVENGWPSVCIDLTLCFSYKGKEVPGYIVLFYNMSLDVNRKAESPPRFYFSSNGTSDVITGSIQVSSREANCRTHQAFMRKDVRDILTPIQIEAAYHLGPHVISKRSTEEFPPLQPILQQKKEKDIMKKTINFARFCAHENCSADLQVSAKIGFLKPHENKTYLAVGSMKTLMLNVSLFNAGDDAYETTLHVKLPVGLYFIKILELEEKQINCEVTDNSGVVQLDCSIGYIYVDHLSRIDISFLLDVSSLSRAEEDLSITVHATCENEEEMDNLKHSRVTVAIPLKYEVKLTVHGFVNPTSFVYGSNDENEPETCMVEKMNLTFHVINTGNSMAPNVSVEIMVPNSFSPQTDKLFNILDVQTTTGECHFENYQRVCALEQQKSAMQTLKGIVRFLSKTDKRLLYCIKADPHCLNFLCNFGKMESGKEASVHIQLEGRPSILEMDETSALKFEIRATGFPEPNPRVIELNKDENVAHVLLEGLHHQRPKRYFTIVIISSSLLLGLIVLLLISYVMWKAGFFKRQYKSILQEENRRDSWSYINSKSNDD

Assay [3] in a line: calorie-restriction mimetic ROS inhibitors, yeast – validation compound set, pilot screen (AID 2706;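 active = superoxide response below 65% of plate, a cut near 3 SD across the whole screen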;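 also: yeast exposed to compound for one week at 30 degrees C before staining; 100% = mean of all compound wells on the same plate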). Particulars: S. cerevisiae aging, superoxide DHE fluorescence; at 10 µM, stronger effect = lower value.
Assay [4] concerns the target Beta-adrenergic receptor kinase 1 (Homo sapiens) (UniProt P25098). Nature of the assay: GRK2 binders displacing RNA aptamer, biochemical, validation, human GRK2, bead flow cytometry (AID 488806;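 active = aptamer binding inhibition above 30%, about 3 SD of noise from non-fluorescent compounds; inactive = inhibition at or below 30%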). As to conditions: bead-bound GRK2, FAM-aptamer displacement, at 10 µM, stronger effect = higher value.
Assay [5] concerns the target Beta-2 adrenergic receptor (Homo sapiens) (UniProt P07550). Nature of the assay: agonist-induced loss of surface beta2AR – cell-based, FAP fluorogen, flow cytometry, validation set, pilot screen (AID 504459;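 active = percent response above 42, roughly 3 SD of non-fluorescent test compounds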;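 also: agonist-driven loss of surface beta2AR via internalization measured by FAP dye flow cytometry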). Particulars: Am2.2-beta2AR cells, at 10 µM, stronger effect = higher value.
The target of assay [6] is AP-2 complex subunit beta (Homo sapiens) (UniProt P63010). Put plainly: beta-arrestin/AP2 interaction blockers – biochemical, validation set, GST-AP2 beads, flow cytometry, pilot screen (AID 504541).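 Also: AP2 carries R879A mutation and is captured from E. coli lysate; bead-bound FITC arrestin peptide fluorescence measuring arrestin peptide binding to AP2; 0% = DMSO wells and 100% = excess unlabeled arrestin peptide control.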 Particulars: FITC arrestin peptide, at 10 µM, stronger effect = higher value, AP2 beta2 appendage fragment, R879A mutant.
Sequence of AP-2 complex subunit beta (Homo sapiens) (P63010 whole entry, looked up, the tested form may be a part, one chain of several): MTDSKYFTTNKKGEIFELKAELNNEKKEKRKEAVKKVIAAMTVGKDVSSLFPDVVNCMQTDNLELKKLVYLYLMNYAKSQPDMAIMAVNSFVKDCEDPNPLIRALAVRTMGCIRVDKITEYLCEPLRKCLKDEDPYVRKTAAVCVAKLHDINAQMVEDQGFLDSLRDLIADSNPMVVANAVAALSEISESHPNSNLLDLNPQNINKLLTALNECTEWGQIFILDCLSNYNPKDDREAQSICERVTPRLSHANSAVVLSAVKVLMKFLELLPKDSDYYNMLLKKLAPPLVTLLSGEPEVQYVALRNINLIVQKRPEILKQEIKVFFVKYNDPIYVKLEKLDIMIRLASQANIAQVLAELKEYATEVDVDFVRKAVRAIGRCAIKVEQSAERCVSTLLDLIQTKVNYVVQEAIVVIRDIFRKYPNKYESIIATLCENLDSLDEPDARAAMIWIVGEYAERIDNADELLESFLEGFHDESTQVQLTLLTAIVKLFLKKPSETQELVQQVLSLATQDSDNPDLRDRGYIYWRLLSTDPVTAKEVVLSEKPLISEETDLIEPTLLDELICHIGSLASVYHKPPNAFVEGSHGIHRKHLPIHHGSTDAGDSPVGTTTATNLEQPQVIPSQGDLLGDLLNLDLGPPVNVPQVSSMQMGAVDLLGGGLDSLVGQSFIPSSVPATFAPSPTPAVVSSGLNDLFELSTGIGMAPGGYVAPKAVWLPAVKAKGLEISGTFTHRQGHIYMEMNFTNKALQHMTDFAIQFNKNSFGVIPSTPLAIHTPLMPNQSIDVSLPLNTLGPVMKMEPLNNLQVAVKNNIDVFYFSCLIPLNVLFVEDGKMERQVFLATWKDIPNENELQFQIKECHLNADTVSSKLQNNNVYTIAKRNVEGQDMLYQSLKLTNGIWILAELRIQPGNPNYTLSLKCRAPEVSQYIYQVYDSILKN
A short description of assay [7]: cytosolic pH regulators acting via V-ATPase – S. cerevisiae, pHLuorin, HTS validation (AID 504600; in the data active = response above about 15%;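 also: plate controls were DMSO for no effect and reference compound for full effect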). As to conditions: V-ATPase proton transport, at 10 µM, stronger effect = higher value.
In assay [8] the test system is anti-desmoglein-3 scFv antibody binding to human DSG3. Nature of the assay: blockers of pathogenic pemphigus antibody–desmoglein-3 binding – biochemical, validation compound set, bead-based, flow cytometry, pilot screen (AID 588368;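 active = binding below the plate cutoff, the plate median minus 3 SD, with a reading above zero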;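 also: signal is the median channel fluorescence of bead-bound GFP antibody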). Particulars: Protein G beads, DSG3-Fc, scFv-GFP binding, at 10 µM, stronger effect = lower value.
Assay [9] is described as follows: Nile Red efflux blockade in pump-expressing yeast – validation compound set, multiplex, phenotypic, pilot screen (AID 588506;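 active = efflux inhibition above 0.42, the validation set average plus 4 SD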;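 also: Nile Red retained in cells so higher fluorescence means more efflux inhibition; 0 = negative control wells and 1 = enniatin B 25 µM full block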). Particulars: S. cerevisiae pump-expressing triplex, Nile Red efflux flow cytometry; at 10 µM; stronger effect = higher value; the pumps come from Candida albicans.
In assay [10] the target is ATP-binding cassette sub-family B member 6 (Homo sapiens) (UniProt Q9NP58). Nature of the assay: blockers of ABCB6-driven porphyrin uptake – K562-ABCB6 cells, flow cytometry, validation set, pilot screen (AID 588550;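 active = inhibition above the screen-wide mean plus 3 SD, about 51%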;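 also: 0% = DMSO wells and 100% = benzethonium chloride 70 µM positive control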). Particulars: K562-ABCB6 porphyrin accumulation, 1 h, at 10 µM, stronger effect = higher value.
Sequence of ATP-binding cassette sub-family B member 6 (Homo sapiens) (Q9NP58 whole entry, looked up): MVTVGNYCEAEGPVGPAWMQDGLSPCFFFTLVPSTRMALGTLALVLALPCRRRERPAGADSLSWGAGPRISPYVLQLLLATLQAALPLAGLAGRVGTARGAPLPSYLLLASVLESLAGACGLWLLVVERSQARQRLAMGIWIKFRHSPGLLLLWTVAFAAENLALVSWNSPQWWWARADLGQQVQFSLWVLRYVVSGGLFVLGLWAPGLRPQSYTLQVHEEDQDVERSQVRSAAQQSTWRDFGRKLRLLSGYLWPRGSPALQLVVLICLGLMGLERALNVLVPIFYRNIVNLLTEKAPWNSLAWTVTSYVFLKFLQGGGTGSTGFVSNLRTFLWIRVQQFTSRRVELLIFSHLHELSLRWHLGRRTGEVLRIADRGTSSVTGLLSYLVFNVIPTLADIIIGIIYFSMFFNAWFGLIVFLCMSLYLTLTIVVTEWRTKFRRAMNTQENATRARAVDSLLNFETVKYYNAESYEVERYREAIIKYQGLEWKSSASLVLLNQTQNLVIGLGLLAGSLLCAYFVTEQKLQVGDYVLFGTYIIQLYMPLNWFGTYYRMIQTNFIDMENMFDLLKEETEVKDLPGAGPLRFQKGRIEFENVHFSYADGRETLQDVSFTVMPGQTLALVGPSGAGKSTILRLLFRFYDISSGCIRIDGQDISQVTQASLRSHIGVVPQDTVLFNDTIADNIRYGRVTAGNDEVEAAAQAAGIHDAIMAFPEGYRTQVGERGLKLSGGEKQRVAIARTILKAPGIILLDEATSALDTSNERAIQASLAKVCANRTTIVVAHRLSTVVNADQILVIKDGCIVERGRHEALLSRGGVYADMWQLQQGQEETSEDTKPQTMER
Assay [11] is described as follows: AML differentiation inducers, ER-HoxA9 marrow cells – cell-based, GFP/MAC1 double positive, flow cytometry, validation set, primary screen (AID 588685;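 active = differentiation response of at least 50%, scaled between solvent and reference control, from cells with both markers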;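 also: compound exposure lasts four days before antibody staining and flow analysis; 0% = DMSO wells and 100% = 5 µM fulvestrant positive control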). As to conditions: stronger effect = higher value, normalized: vehicle 0, fulvestrant 100.

The source made the active and inactive calls.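 The calls were made as follows, unless noted: active = inhibition above 54%, about 3 SD of non-fluorescent compounds; inactive = the rest.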

Sequence of Beta-adrenergic receptor kinase 1 (Homo sapiens) (P25098 whole entry, looked up): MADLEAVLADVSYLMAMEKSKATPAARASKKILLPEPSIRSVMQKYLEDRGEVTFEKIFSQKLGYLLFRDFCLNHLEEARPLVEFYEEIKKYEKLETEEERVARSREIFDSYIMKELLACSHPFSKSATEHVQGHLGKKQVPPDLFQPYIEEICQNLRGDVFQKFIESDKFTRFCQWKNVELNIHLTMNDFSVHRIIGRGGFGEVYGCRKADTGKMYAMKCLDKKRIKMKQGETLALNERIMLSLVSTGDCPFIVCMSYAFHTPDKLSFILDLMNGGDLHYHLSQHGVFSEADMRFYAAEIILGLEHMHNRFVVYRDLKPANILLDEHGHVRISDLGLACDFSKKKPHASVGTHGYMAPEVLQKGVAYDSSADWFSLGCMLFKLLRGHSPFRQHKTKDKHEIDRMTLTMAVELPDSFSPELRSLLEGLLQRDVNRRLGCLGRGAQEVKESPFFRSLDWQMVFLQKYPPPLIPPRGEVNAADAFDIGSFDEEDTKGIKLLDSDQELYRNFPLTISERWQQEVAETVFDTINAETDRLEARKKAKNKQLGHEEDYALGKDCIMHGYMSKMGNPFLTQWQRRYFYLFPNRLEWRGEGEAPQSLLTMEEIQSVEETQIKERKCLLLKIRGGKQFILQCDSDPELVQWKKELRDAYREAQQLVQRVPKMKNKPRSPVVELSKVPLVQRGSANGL
Sequence of Beta-2 adrenergic receptor (Homo sapiens) (P07550 whole entry, looked up): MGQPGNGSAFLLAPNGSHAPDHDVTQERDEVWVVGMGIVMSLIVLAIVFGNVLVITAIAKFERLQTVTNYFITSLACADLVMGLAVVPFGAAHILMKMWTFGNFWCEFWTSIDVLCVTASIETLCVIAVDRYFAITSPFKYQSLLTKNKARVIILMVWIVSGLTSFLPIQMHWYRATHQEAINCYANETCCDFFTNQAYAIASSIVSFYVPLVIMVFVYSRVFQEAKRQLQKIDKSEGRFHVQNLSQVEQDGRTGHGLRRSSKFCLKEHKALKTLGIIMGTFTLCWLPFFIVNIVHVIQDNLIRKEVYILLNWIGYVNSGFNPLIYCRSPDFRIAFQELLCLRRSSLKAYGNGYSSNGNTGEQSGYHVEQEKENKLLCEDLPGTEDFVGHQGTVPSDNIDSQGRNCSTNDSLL

As usually defined, the inhibition is the relative decrease from the control value, in per cent. `Cc1cc(C(=O)NC(CC(C)C)C(=O)O)cc(C)c1[N+](=O)[O-]` (configuration not stated) came in with a double positive events in [1] of 61.7%. For the same molecule, in assay [1], the vesicle binding response is 204% (inactive). In addition, the inhibition was -2.43% (inactive) in assay [2], 1.45% (inactive) in [6] and 17% (inactive) in assay [10]. The superoxide response (% of plate) in assay [3] is 96.9% (inactive). In addition, the aptamer binding inhibition in [4] is 4% (inactive). Besides, the results for the response in assay [5] and in assay [7] were 1% (inactive) and -4.26% (inactive), respectively. Further, the binding (% of control) in assay [8] is 99% (inactive). Further, in [9], the efflux inhibition (fraction of control) was -0.12 (inactive). For the same molecule, in assay [11], the differentiation response is -10.4% (inactive).
`CC1(C)O[C@@H]2C[C@H]3[C@@H]4CCC5=CC(=O)C=C[C@]5(C)[C@@]4(F)[C@@H](O)C[C@]3(C)[C@]2(C(=O)CO)O1` registered a double positive events in [1] of 61.2%. The vesicle binding response in [1] is 123% (inactive). Besides, the results for the inhibition in assay [2], in assay [6] and in [10] were 0.25% (inactive), -3.89% (inactive) and 2% (inactive), respectively. In addition, the superoxide response (% of plate) in assay [3] is 91.8% (inactive). In addition, the aptamer binding inhibition in [4] was -1% (inactive). Moreover, the response is 10.2% (inactive) in assay [5] and -1.77% (inactive) in assay [7]. In addition, in [8], the binding (% of control) was 107% (inactive). In addition, the efflux inhibition (fraction of control) in [9] was -0.22 (inactive). The differentiation response in assay [11] was 40.8% (inactive).
In the case of `O=P(c1ccccc1)(c1ccccc1)c1nc(-c2ccc(Cl)cc2)oc1N1CCOCC1`, the double positive events in assay [1] came out at 57.7%. Moreover, the vesicle binding response in [1] is 148% (inactive). The inhibition is 4.27% (inactive) in assay [2], 7.65% (inactive) in assay [6] and -3% (inactive) in assay [10]. The superoxide response (% of plate) in assay [3] is 135% (inactive). For the same molecule, the aptamer binding inhibition in [4] is 2% (inactive). In addition, the response was -13.6% (inactive) in [5] and 3.02% (inactive) in [7]. The binding (% of control) in assay [8] was 105% (inactive). Also, the efflux inhibition (fraction of control) in assay [9] was 0.435 (active). The differentiation response in assay [11] is -3.11% (inactive).
Take `COc1cccc(N2CC34C=CC(O3)C(C(=O)O)C4C2=O)c1` (configuration not stated): the double positive events in assay [1] stood at 60.2%. Besides, in [1], the vesicle binding response is 168% (inactive). The values for the inhibition in [2], in [6] and in assay [10] were -19.5% (inactive), 28.1% (inactive) and 3% (inactive), respectively. The superoxide response (% of plate) in [3] is 97.6% (inactive). Further, the aptamer binding inhibition in assay [4] was 0% (inactive). The response in [5] is -21.5% (inactive); in assay [7] it was -2.62% (inactive). In assay [8], the binding (% of control) was 102% (inactive). In [9], the efflux inhibition (fraction of control) was 0.08 (inactive). In addition, the differentiation response in [11] was 44% (inactive).
As for `COc1cccc(OC)c1C(=O)NCCSC1CCCCC1`, in [1], the double positive events was 61.3%. In addition, the vesicle binding response in assay [1] was 68.6% (inactive). For the same molecule, the inhibition in assay [2] is 1.59% (inactive); in assay [6], -3.95% (inactive); in [10] it was -5% (inactive). In addition, the superoxide response (% of plate) in [3] is 85.2% (inactive). Moreover, in assay [4], the aptamer binding inhibition is 1% (inactive). The response is 0.14% (inactive) in assay [5] and -0.98% (inactive) in assay [7]. In addition, the binding (% of control) in assay [8] was 104% (inactive). Also, the efflux inhibition (fraction of control) in assay [9] was -0.25 (inactive). Also, the differentiation response in assay [11] is -16.3% (inactive).
In assay [1], `CC(=O)N(CCC1(C(C)C)CCOC(C)(C)C1)Cc1ccco1` (configuration not stated) came in with a double positive events of 64.3%. Further, the vesicle binding response in assay [1] was 276% (inactive). For the same molecule, the figures for the inhibition in assay [2], in assay [6] and in assay [10] were -16.8% (inactive), 0.1% (inactive) and 11% (inactive), respectively. Moreover, the superoxide response (% of plate) in assay [3] is 94.3% (inactive). The aptamer binding inhibition in [4] is -4% (inactive). Also, the response in assay [5] is 3.66% (inactive); in [7], -0.44% (inactive). Also, the binding (% of control) in assay [8] is 105% (inactive). In addition, in [9], the efflux inhibition (fraction of control) is -0.09 (inactive). Moreover, the differentiation response in assay [11] was 12.3% (inactive).
